Hits are enriched below; roughly 3.6% of the tested compounds scored in any of these assays.
mHTT-CaM PPI inh: mHTT-calmodulin interaction abrogation; AlphaScreen His-mHTT/GST-CaM binding, luminescence; actives 3.6% (n = 190,000); inhibition, % at 15 µM; P42858; AID 1671202;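 note: 0% = both proteins with DMSO and 100% = one protein alone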
Pf apPOL block: Pf-apPOL DNA polymerase inhibition; Recombinant Pf-apPOL, molecular beacon fluorescence, 1.5 h; inhibition, % at 10 µM; actives 0.25% (n = 210,000); AID 1794808
* marks the source's active call; other numbers are inactive results. Cut-off read from the data, not from the text of the source: active = inhibition above about 50%; inactive = the rest.

COc1ccccc1/C=C1/N=C(c2ccccc2OC)OC1=O was read as mHTT-CaM PPI inh 4 and Pf apPOL block -3.
COc1ccccc1C1CC(c2ccc(F)cc2)Nc2nc(N)nn21 (stereo not drawn) was read as mHTT-CaM PPI inh 62* and Pf apPOL block -3.
CCN(CC)S(=O)(=O)c1ccc(-c2csc(=Nc3ccc(F)cc3)n2CCCO)cc1 was read as mHTT-CaM PPI inh 51* and Pf apPOL block -2.
`COc1ccc(NC(=O)CN2CCC3(CC2)N=C(c2ccc(C)cc2)C(=O)N3)c(OC)c1` gave mHTT-CaM PPI inh 39 and Pf apPOL block -2.
Screening Cc1cc(/C=C2/SC(=Nc3ccc(N4CCOCC4)cc3)N(C)C2=O)c(C)n1-c1cccnc1 returned mHTT-CaM PPI inh 7 and Pf apPOL block -25.
COc1ccccc1/C=C/C=c1\sc2nc(=O)c(Cc3ccccc3)nn2c1=O was read as mHTT-CaM PPI inh 51* and Pf apPOL block -5.
For Cc1cccc(N2CCN(C(=O)c3ccc(SCc4cccnc4)c([N+](=O)[O-])c3)CC2C)c1 (stereo not drawn) the results were mHTT-CaM PPI inh 98* and Pf apPOL block -4.
For COc1ccc(Cl)cc1C(=O)Nc1c(C)cccc1C the results were mHTT-CaM PPI inh -10 and Pf apPOL block 0.
CCOc1ccc(/C=C2\C(=O)NN(c3cccc(Br)c3)C2=O)cc1OCC was read as mHTT-CaM PPI inh 5 and Pf apPOL block -2.
O=C(Nc1cccc(F)c1)N1CCc2c(nc3cc(-c4ccccc4Cl)[nH]n3c2=O)C1 was read as mHTT-CaM PPI inh 73* and Pf apPOL block 0.
For Cc1cc(C)c(C)c(C2C(C#N)=C(N)SC(N)=C2C#N)c1C the results were mHTT-CaM PPI inh 11 and Pf apPOL block 4.
`Cc1ccc(C(C(=O)Nc2ccc3c(c2)OCO3)N(C)C(=O)Cc2c[nH]c3ccccc23)cc1` (stereo not drawn) gave mHTT-CaM PPI inh 93* and Pf apPOL block -4.
N#CC(=Cc1[nH]c2ccccc2c1O)C(N)=NC1CCCCC1 was read as mHTT-CaM PPI inh 92* and Pf apPOL block 0.
For O=C(NC1CC1)C1CCc2sc(C(=O)N3CCOCC3)cc2C1 (stereo not drawn) the results were mHTT-CaM PPI inh -1 and Pf apPOL block 0.
For O=C1CCC[C@@H]2C[C@@]3(C[C@@H]4CCN1[C@H]24)Nc1cc([N+](=O)[O-])ccc1NC3=NC1CCCCC1 the results were mHTT-CaM PPI inh 51* and Pf apPOL block -3.
For CNn1cnc2ccccc2c1=O the results were Pf apPOL block -2.
CCc1ccccc1NC(=O)Cn1cccc1-c1nnc(C)o1 was read as mHTT-CaM PPI inh -9 and Pf apPOL block 1.
`COc1ccccc1C(=O)N1CCN(c2ccc(Cl)cc2C)C(=O)C1C` (stereo not drawn) gave mHTT-CaM PPI inh -5 and Pf apPOL block -5.
Screening O=C(NCC1CCN(Cc2ccco2)CC1)Nc1ccc2c(c1)OCO2 returned mHTT-CaM PPI inh -6 and Pf apPOL block -4.
For Cc1cc2c(cc1C)-c1c(ssc1=Nc1ccc(S(N)(=O)=O)cc1)C(C)(C)N2 the results were mHTT-CaM PPI inh 20.
CS(=O)(=O)N(CC(=O)Nc1ccc(CSc2ccccc2)cc1)c1ccccc1Cl was read as mHTT-CaM PPI inh 17 and Pf apPOL block -8.
Screening COc1ccc(S(=O)(=O)N2CCC(Oc3ccc4c(c3)OCO4)CC2)cc1OC returned mHTT-CaM PPI inh -1 and Pf apPOL block -9.
For Cc1ccc2nc(NC(=O)C34CC5CC(C3)CC(n3cnc([N+](=O)[O-])n3)(C5)C4)sc2c1 the results were mHTT-CaM PPI inh 2 and Pf apPOL block -2.
COc1ccc(C2C3=C(CC(C)(C)CC3=O)Nc3nc(-c4ccc(O)cc4)nn32)cc1 (stereo not drawn) was read as mHTT-CaM PPI inh 50* and Pf apPOL block 2.
For COc1ccc(-c2ccc(CN3C(C(C)C)C(=O)N(Cc4cn(CCC5OCCCO5)nn4)CCS3(=O)=O)cc2)cn1 (stereo not drawn) the results were mHTT-CaM PPI inh 50* and Pf apPOL block -16.
CC(C)c1ccc(N2CCN(CC(=O)N3CCn4c3nc3ccccc34)C2=O)cc1 was read as mHTT-CaM PPI inh 0 and Pf apPOL block 0.
For COc1ccc(-c2nc3n(n2)C(c2ccccc2)C2=C(CC(C)(C)CC2=O)N3)cc1 (stereo not drawn) the results were mHTT-CaM PPI inh 52* and Pf apPOL block -4.
CCOc1ccccc1C(=O)N1CCC(COc2ccccc2C(=O)N2CCCC2)CC1 was read as mHTT-CaM PPI inh -2 and Pf apPOL block -1.
Screening CCn1nccc1-c1cccc(-c2noc(-c3cccs3)n2)c1 returned mHTT-CaM PPI inh -30 and Pf apPOL block 1.
For O=c1[nH]c2ccc(Cl)cc2c(-c2ccccc2)c1N1CCN(Cc2ccc3c(c2)OCO3)CC1 the results were mHTT-CaM PPI inh 100* and Pf apPOL block -2.
Fc1ccc(CN2CCN(c3ncccn3)CC2)c(F)c1 was read as mHTT-CaM PPI inh -6 and Pf apPOL block -4.

Screening results from PubChem.
